High-throughput results (PubChem BioAssay)
Pf growth 96h = P. falciparum growth inhibition at 96 hour, primary screen for plastid delayed-death inhibitors; P. falciparum luciferase reporter growth, 96 h; Potency, µM (top dose mostly 28.7 µM), for the others: top-dose activity change, negative = inhibition, most hits filed as inhibitors; 320,000 compounds, 6.9% hits; AID 504834; further: potency means the concentration at half of the fitted maximal effect; on the % scale 0 is the no-effect control and ±100 the full control effect
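P. falciparum expressing integrated firefly luciferase, in erythrocytes at 2% hematocrit, 0.05% parasitemia, incubated with compounds 96 h at 37 C, 5% CO2. Growth inhibition read as loss of luminescence; two-generation exposure targets delayed-death apicoplast inhibitors.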
Pf growth 48h = inhibits P. falciparum growth in the first generation, 48 h. AID 504832. Potency, µM (highest dose often 28.7 µM), without a hit: top-dose activity change, negative = inhibition, hits mostly inhibitors. 310,000 compounds, 5.9% hits. P. falciparum luciferase growth in erythrocytes, 48 h; further: potency means the concentration at half of the fitted maximal effect; on the % scale 0 is the no-effect control and ±100 the full control effect
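Cell-based growth assay: transgenic P. falciparum expressing firefly luciferase, cultured in red cells within RPMI 1640 containing 0.5% w/v Albumax, 24 mM bicarbonate and gentamycin. A drop in luciferase activity indicates inhibition.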
HCMV antiviral = inhibitors of human cytomegalovirus; HFF cells, HCMV-luciferase reporter, 72 h; stronger effect = lower value; activity change, negative = inhibition, % at 57.5 µM; 410,000 compounds, 4.5% hits; in the data active means activity change below about -60%; inconclusive means no clear call, values can overlap the other calls; inactive means above about -39%; further: on the % scale 0 is the no-effect control and ±100 the full control effect
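Cell-based, HFFs, 1000 cells/well, 16 h 37C; cpds in DMSO + HCMV-luc, MOI 1 PFU/cell; 72 h 37C; OneGlo luminescence after 5 min RT; norm. to buffer vs Salinomycin 10uM.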
SARS PLP yeast = SARS-CoV PLP inhibition in yeast. Potency, µM (doses to about 32.9 µM), inactives show at the top dose activity, positive = growth rescue, usual class: activators. AID 485353. 330,000 compounds, 0.19% hits. S. cerevisiae expressing SARS-CoV PLpro, growth rescue; calls by dose curve; further: potency means the concentration at half of the fitted maximal effect; 0% is about no effect; nearly all actives have a fitted effect of over 55% in size
HCV inhibitor = inhibitors of hepatitis C virus infection | Huh7.5.1 HCVcc-Cre infection, luciferase reporter, 44 h | Potency, µM (top dose mostly 41.8 µM), for inactives: at the top dose activity change, negative = inhibition, actives largely listed as inhibitors | 340,000 compounds, 3.4% hits | AID 651820; further: potency means the concentration at half of the fitted maximal effect; on the % scale 0 is the no-effect control and ±100 the full control effect
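Whole-lifecycle infectious HCVcc-Cre system; cells 1,000/well, compound then virus (~0.5 moi) added 4 h after plating, 44 h culture. Luciferase read 15 sec following 15 min substrate incubation, room temp.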
Sm TGR block = inhibitors of Schistosoma mansoni thioredoxin glutathione reductase; AID 485364; Potency, µM (doses to about 114 µM), without a hit: at the top dose activity change, negative = inhibition, usual class: inhibitors; 360,000 compounds, 3% hits; purified TGR, DTNB reduction, TNB absorbance 405 nm; further: potency means the concentration at half of the fitted maximal effect; on the % scale 0 is the no-effect control and ±100 the full control effect; nearly all actives have a fitted effect of over 60% in size
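TGR 20 nM + NADPH 100 uM (dispensed conc.), cpd preinc 15 min RT; start with NADPH (500 uM addition) then DTNB (15 mM addition). Kinetic TNB absorbance, 405 nm filter. Four-parameter Hill fit across titration.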
An asterisk follows results filed as active; ? = inconclusive; / = not tested or not shown. In the library only some 15% were active in any assay of this set; here they are far more common. Unless noted, the call rests on the fitted dose curve; in most records, active means well fitted curve in the direction sought with a large enough effect; inconclusive means small, poorly fitted or top-dose-only effect, or another doubt; inactive means no such curve, though single readings can be large; an effect the other way counts as inactive or inconclusive.

SMILES | Pf growth 96h | Pf growth 48h | HCMV antiviral | SARS PLP yeast | HCV inhibitor | Sm TGR block
N#CC(C(=S)Nc1ccccc1)c1nc2ccccc2[nH]1 (centres undefined) | 4.65µM* | ? | -30.7 | -1.7% | -21.5% | -6.9%
Cc1cc(C)n(C(C)CC(=O)Nc2ccc(Cl)cc2C)n1 (centres undefined) | / | / | -20.9 | / | / | 0.0%
Cc1nc(NC(=O)c2ccccc2)sc1-c1csc(Nc2ccc(C(=O)O)cc2)n1 | 2.94µM* | 56.8% | 0.0 | -3.6% | ? | -19.5%
COC(=O)c1ccc(NC(=O)c2cccc(C)c2)cc1 | ? | 106.1% | 41.3 | -10.0% | 2.4% | 89.1µM*
C=Cc1cc(OC)c2c(c1)c(=O)oc1c2cc(OC)c2c(O)ccc(C3OC(C)C(O)C(C)(O)C3O)c21 (centres undefined) | / | / | -97.8* | / | 1µM* | /
CN(c1ccccc1)S(=O)(=O)c1nnc(NC(=O)c2ccco2)s1 | 3.7µM* | -7.6% | 0.7 | -2.3% | 19.4% | -63.7%
c1ccc(-c2nnc(CN3CCN(C(c4ccccc4)c4ccccc4)CC3)o2)cc1 | 9.28µM* | -40.9% | 11.5 | -6.8% | -9.5% | 22.6%
O=[N+]([O-])c1cc2c(cc1/C=N/NS(=O)(=O)c1ccc(Br)cc1)OCO2 | ? | -4.8% | -6.8 | 0.1% | ? | -24.2%
CCc1ccc(NC(=O)C2CCCN(S(=O)(=O)c3cccc4nsnc34)C2)cc1 (centres undefined) | / | / | -11.2 | / | / | 3.6%
COc1cc(N2C(=O)C=CC2=O)c(OC)cc1Cl | ? | ? | -97.7* | -6.4% | ? | 0.708µM*
COc1ccc(CNC(=O)CS(=O)Cc2nc(-c3ccc(C)cc3)oc2C)cc1 (centres undefined) | 7.38µM* | / | 3.5 | 3.6% | -11.7% | 50.1µM*
CCC(=O)Nc1nc(C)c(-c2csc(Nc3cccc(C(=O)O)c3)n2)s1 | ? | 98.2% | 28.2 | -1.0% | 4.7% | -24.1%
Cc1ccc(SCC2(O)CCN(S(=O)(=O)c3ccc(Cl)cc3)CC2)cc1 | -29.6% | ? | 2.1 | -60.0% | ? | 5.9%
COc1ccc(CNC(=O)CN2CCN(c3cccc(C)c3C)CC2)cc1 | -3.2% | 0.2% | 16.0 | 0.7% | 3.16µM* | -23.3%
COC(=O)C1=C(c2ccc(F)cc2OCc2ccccc2)C[C@@H]2CC[C@H]1N2C(=O)N1CCC(C)CC1 | ? | 7.38µM* | / | -2.6% | ? | -2.0%
Cc1cc(C)c2sc(N(CCCN(C)C)C(=O)c3ccc(S(=O)(=O)N4CCc5ccccc5C4)cc3)nc2c1 | ? | ? | / | 1.5% | ? | -9.9%
CC(=O)N1CCN(c2ccc(NC(=O)c3ccc4c(c3)OCCO4)cc2)CC1 | 0.5% | / | -23.2 | 7.7% | 1.5% | 8.2%
COc1ccc(Nc2nc(-c3sc(C)nc3C)cs2)cc1 | 32.5% | 39.9% | ? | -28.7% | 8.91µM* | -21.0%
O=C(NCc1ccccn1)c1cccc(S(=O)(=O)N2CCCCC2)c1 | ? | -14.4% | -3.8 | -1.3% | 2.2% | 1.7%
CC1(c2ccc([N+](=O)[O-])cc2)CC(C)(C)N(C(=O)c2ccccc2)c2ccccc21 (centres undefined) | ? | -14.9% | / | 4.1% | 10.5% | 4.8%
CC(C)C[C@@H]1NC(=O)[C@H](C(C)C)NC(=O)c2cc([N+](=O)[O-])cc(I)c2NCC[C@@H](C(N)=O)NC1=O | 2.08µM* | ? | / | -14.0% | -5.4% | -19.0%
